About 83,000 compounds went through this panel and 20% of them were active in at least one assay; those are over-represented in the sample as a whole.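 Negative percent growth values reflect cell death: -40 means 40% of the cells present at the start died, and -100 means all died.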 Activity calls are given as the source filed them. How the source made its calls: active means growth percent below 10; inactive means the rest.
Key:
Experiment in all cases: NCI-60 one-dose screen, 48 h (100 = growth as untreated, 0 = no growth, -100 = all killed)
Settings in all cases: 10 µM unless noted
SK-MEL-2 melanoma = tested on: SK-MEL-2 melanoma
EKVX NSCLC = tested on: EKVX NSCLC
SN12C renal = tested on: SN12C renal
UO-31 renal = tested on: UO-31 renal
TK-10 renal = tested on: TK-10 renal
ACHN renal = tested on: ACHN renal
CAKI-1 renal = tested on: CAKI-1 renal
A498 renal = tested on: A498 renal
CCRF-CEM leukemia = tested on: CCRF-CEM leukemia
MOLT-4 leukemia = tested on: MOLT-4 leukemia
RPMI-8226 leukemia = tested on: RPMI-8226 leukemia
OVCAR-8 ovarian = tested on: OVCAR-8 ovarian
OVCAR-5 ovarian = tested on: OVCAR-5 ovarian
OVCAR-4 ovarian = tested on: OVCAR-4 ovarian
SK-OV-3 ovarian = tested on: SK-OV-3 ovarian
IGROV1 ovarian = tested on: IGROV1 ovarian
OVCAR-3 ovarian = tested on: OVCAR-3 ovarian
HS 578T breast = tested on: HS 578T breast
NCI/ADR-RES ovarian = tested on: NCI/ADR-RES ovarian

Measured: growth

O=C1CSC(c2c(Cl)cccc2Cl)N1c1nc(Cl)cc(=O)[nH]1 (stereo not drawn)
inactive: SK-MEL-2 melanoma 78.3% | EKVX NSCLC 119% | SN12C renal 108% | UO-31 renal 79.8% | TK-10 renal 161% | ACHN renal 111% | CAKI-1 renal 117% | A498 renal 121% | CCRF-CEM leukemia 67.3% | MOLT-4 leukemia 171% | RPMI-8226 leukemia 58.7% | OVCAR-8 ovarian 107% | OVCAR-5 ovarian 94.4% | OVCAR-4 ovarian 130% | SK-OV-3 ovarian 109% | IGROV1 ovarian 71.9% | OVCAR-3 ovarian 107% | HS 578T breast 109% | NCI/ADR-RES ovarian 95%

Cc1nc(/N=C(\N)NC(=O)Nc2cccc(Cl)c2)sc1C
inactive: SK-MEL-2 melanoma 72% | EKVX NSCLC 68.3% | SN12C renal 86.4% | UO-31 renal 84% | TK-10 renal 111% | ACHN renal 78.4% | CAKI-1 renal 48.6% | A498 renal 42.4% | CCRF-CEM leukemia 68.4% | MOLT-4 leukemia 58.4% | RPMI-8226 leukemia 77% | OVCAR-8 ovarian 94.5% | OVCAR-5 ovarian 96.3% | SK-OV-3 ovarian 87.7% | IGROV1 ovarian 63.1% | OVCAR-3 ovarian 81.5% | HS 578T breast 68.8% | NCI/ADR-RES ovarian 42.3%

COc1ccc(/C=N/Nc2cc(=O)[nH]c3ccc(C)cc23)cc1
inactive: SK-MEL-2 melanoma 81.7% | EKVX NSCLC 82% | SN12C renal 88.3% | UO-31 renal 75.7% | TK-10 renal 116% | ACHN renal 92.2% | CAKI-1 renal 93.1% | A498 renal 87.8% | CCRF-CEM leukemia 88% | MOLT-4 leukemia 79% | RPMI-8226 leukemia 81.6% | OVCAR-8 ovarian 95.6% | OVCAR-5 ovarian 98% | OVCAR-4 ovarian 109% | SK-OV-3 ovarian 87.6% | IGROV1 ovarian 98.4% | OVCAR-3 ovarian 104% | HS 578T breast 88.3% | NCI/ADR-RES ovarian 94.9%

Cc1ccc(C2CC(c3ccc(Nc4ccnc5cc(Cl)ccc45)cc3)=NN2C=O)cc1 (stereo not drawn)
inactive: SK-MEL-2 melanoma 72.2% | EKVX NSCLC 50.1% | SN12C renal 55.1% | UO-31 renal 31.9% | TK-10 renal 83.2% | ACHN renal 34.8% | CAKI-1 renal 49% | A498 renal 73.4% | CCRF-CEM leukemia 28.2% | MOLT-4 leukemia 31.8% | RPMI-8226 leukemia 19.8% | OVCAR-8 ovarian 59.8% | OVCAR-5 ovarian 94.8% | OVCAR-4 ovarian 38.7% | SK-OV-3 ovarian 84.8% | IGROV1 ovarian 48.2% | OVCAR-3 ovarian 30.6% | HS 578T breast 61.8% | NCI/ADR-RES ovarian 42.3%

Cc1ccc(-c2nc(SCC(=O)Nc3nc(-c4ccc(Cl)cc4)cs3)[nH]c(=O)c2C#N)cc1
inactive: SK-MEL-2 melanoma 82.9% | EKVX NSCLC 101% | SN12C renal 110% | UO-31 renal 88.4% | TK-10 renal 103% | ACHN renal 101% | CAKI-1 renal 96.1% | A498 renal 85.2% | CCRF-CEM leukemia 103% | MOLT-4 leukemia 90.4% | RPMI-8226 leukemia 103% | OVCAR-8 ovarian 92.3% | OVCAR-5 ovarian 94.3% | OVCAR-4 ovarian 111% | SK-OV-3 ovarian 100% | IGROV1 ovarian 105% | OVCAR-3 ovarian 115% | HS 578T breast 90.5% | NCI/ADR-RES ovarian 109%

Brc1ccc2[nH]cc(-c3nc(-c4c[nH]c5ccncc45)cs3)c2c1
active: SK-MEL-2 melanoma -46.8% | EKVX NSCLC -67.7% | SN12C renal -85.6% | UO-31 renal -83.9% | TK-10 renal -53% | ACHN renal -95.5% | CAKI-1 renal -92.6% | CCRF-CEM leukemia -23.3% | MOLT-4 leukemia -58.4% | RPMI-8226 leukemia -23.4% | OVCAR-8 ovarian -64.5% | OVCAR-4 ovarian -77.8% | IGROV1 ovarian -86.5% | OVCAR-3 ovarian -91.6% | HS 578T breast -48.4%
inactive: A498 renal 55.9% | OVCAR-5 ovarian 38.9% | SK-OV-3 ovarian 87.6% | NCI/ADR-RES ovarian 14.1%

N#Cc1ccc(NC(=O)c2sc3nc4c(cc3c2N)C(=O)CCC4)cc1
inactive: SK-MEL-2 melanoma 83% | EKVX NSCLC 93.6% | SN12C renal 98.3% | UO-31 renal 104% | TK-10 renal 65.9% | ACHN renal 108% | CAKI-1 renal 93.3% | A498 renal 79.6% | CCRF-CEM leukemia 99.8% | MOLT-4 leukemia 115% | RPMI-8226 leukemia 95.7% | OVCAR-8 ovarian 105% | OVCAR-5 ovarian 89.2% | OVCAR-4 ovarian 106% | SK-OV-3 ovarian 106% | IGROV1 ovarian 113% | OVCAR-3 ovarian 114% | HS 578T breast 111% | NCI/ADR-RES ovarian 106%

Cc1oc2nc[nH]c(=O)c2c1C(=O)/C=C/c1ccc(Br)cc1
active: SN12C renal 1.76% | ACHN renal 1.43% | CCRF-CEM leukemia 6.65% | MOLT-4 leukemia 8.42% | RPMI-8226 leukemia -3.59% | OVCAR-8 ovarian 7.33% | IGROV1 ovarian 8.79% | OVCAR-3 ovarian -10.9% | NCI/ADR-RES ovarian -30.5%
inactive: SK-MEL-2 melanoma 11.9% | EKVX NSCLC 19.7% | UO-31 renal 19.4% | TK-10 renal 40.9% | CAKI-1 renal 28.4% | A498 renal 23.7% | OVCAR-5 ovarian 22.3% | SK-OV-3 ovarian 31.5% | HS 578T breast 24.3%

COc1cc(CCC[P+](c2ccccc2)(c2ccccc2)c2ccccc2)c(OC)c(OC)c1OC
active: A498 renal -6.09%
inactive: SK-MEL-2 melanoma 80.5% | EKVX NSCLC 72.7% | SN12C renal 77.5% | UO-31 renal 43.7% | TK-10 renal 91% | ACHN renal 83.4% | CAKI-1 renal 39.7% | CCRF-CEM leukemia 65% | MOLT-4 leukemia 57.6% | RPMI-8226 leukemia 68.4% | OVCAR-8 ovarian 85.6% | OVCAR-5 ovarian 79.6% | OVCAR-4 ovarian 49.8% | SK-OV-3 ovarian 83.5% | IGROV1 ovarian 70.5% | OVCAR-3 ovarian 72% | HS 578T breast 51.8% | NCI/ADR-RES ovarian 77.7%

COc1ccc(-c2c(C(=O)NS(C)(=O)=O)n(Cc3cccc(C(F)(F)F)c3)c3ccccc23)cc1
inactive: SK-MEL-2 melanoma 101% | EKVX NSCLC 91% | SN12C renal 85.2% | UO-31 renal 73% | TK-10 renal 105% | ACHN renal 91.8% | CAKI-1 renal 80.1% | A498 renal 80.1% | CCRF-CEM leukemia 75.5% | MOLT-4 leukemia 90.3% | RPMI-8226 leukemia 81.2% | OVCAR-8 ovarian 82.1% | OVCAR-5 ovarian 106% | OVCAR-4 ovarian 96.1% | SK-OV-3 ovarian 97.2% | IGROV1 ovarian 90.7% | OVCAR-3 ovarian 88.5% | HS 578T breast 86.5% | NCI/ADR-RES ovarian 94.4%

Oc1ccc(CCl)c2cccnc12
inactive: SK-MEL-2 melanoma 81.2% | EKVX NSCLC 51.6% | SN12C renal 77% | UO-31 renal 45.3% | TK-10 renal 104% | ACHN renal 64.1% | CAKI-1 renal 88.8% | A498 renal 101% | CCRF-CEM leukemia 31.8% | MOLT-4 leukemia 82.6% | RPMI-8226 leukemia 57.4% | OVCAR-8 ovarian 73.8% | OVCAR-5 ovarian 88.4% | OVCAR-4 ovarian 24.6% | SK-OV-3 ovarian 87.9% | IGROV1 ovarian 78.8% | OVCAR-3 ovarian 10.8% | HS 578T breast 79.7% | NCI/ADR-RES ovarian 28.8%

COc1ccc(-c2[nH]ncc2-c2cc3c(c(OC)c2)OCC(=O)N3)cc1
inactive: EKVX NSCLC 38.7% | SN12C renal 35.8% | UO-31 renal 36.4% | ACHN renal 36.7% | CAKI-1 renal 26% | CCRF-CEM leukemia 23.2% | MOLT-4 leukemia 31.9% | RPMI-8226 leukemia 29.3% | OVCAR-8 ovarian 23.5% | OVCAR-5 ovarian 36.7% | OVCAR-4 ovarian 54.4% | SK-OV-3 ovarian 19.8% | IGROV1 ovarian 38.2% | NCI/ADR-RES ovarian 29.7%
active: SK-MEL-2 melanoma 9.07% | TK-10 renal 1.85% | A498 renal -21% | OVCAR-3 ovarian -4.58% | HS 578T breast -2.19%

O=c1ccc(N=Nc2ccccc2)ccc1Cl
inactive: SK-MEL-2 melanoma 77.6% | EKVX NSCLC 65.9% | SN12C renal 60% | UO-31 renal 77% | TK-10 renal 111% | ACHN renal 75.9% | CAKI-1 renal 76.1% | A498 renal 191% | CCRF-CEM leukemia 31.3% | RPMI-8226 leukemia 25.1% | OVCAR-8 ovarian 38.9% | OVCAR-5 ovarian 120% | OVCAR-4 ovarian 84.6% | SK-OV-3 ovarian 93.8% | IGROV1 ovarian 80.7% | OVCAR-3 ovarian 23.7% | HS 578T breast 92.4%
active: MOLT-4 leukemia -1.36% | NCI/ADR-RES ovarian -4.66%

COc1ccc(-c2ncnc3c2ncn3CC#CCCl)cc1
inactive: SK-MEL-2 melanoma 53.4% | EKVX NSCLC 115% | SN12C renal 46.3% | TK-10 renal 69.8% | ACHN renal 52.8% | CAKI-1 renal 61.8% | A498 renal 55.7% | CCRF-CEM leukemia 19.1% | RPMI-8226 leukemia 34.7% | OVCAR-8 ovarian 65.3% | OVCAR-5 ovarian 97.7% | OVCAR-4 ovarian 51.1% | SK-OV-3 ovarian 85.8% | IGROV1 ovarian 46.2% | OVCAR-3 ovarian 53.4% | HS 578T breast 107% | NCI/ADR-RES ovarian 56.2%
active: UO-31 renal -86.7% | MOLT-4 leukemia 4.95%

O=S(=O)(NCCCNc1cc(-c2c(-c3cccc(O)c3)nc3sccn23)ccn1)c1cccc2ccccc12
inactive: SK-MEL-2 melanoma 59.8% | EKVX NSCLC 50% | SN12C renal 21.1% | UO-31 renal 27.6% | TK-10 renal 82.7% | ACHN renal 38.9% | CAKI-1 renal 36.1% | A498 renal 59% | CCRF-CEM leukemia 21.2% | MOLT-4 leukemia 26.4% | OVCAR-8 ovarian 19% | OVCAR-5 ovarian 102% | OVCAR-4 ovarian 36.4% | SK-OV-3 ovarian 58.2% | IGROV1 ovarian 30.6% | OVCAR-3 ovarian 40.1% | HS 578T breast 22.7% | NCI/ADR-RES ovarian 77%
active: RPMI-8226 leukemia 8.85%

Source: PubChem BioAssay (NCI)
